# According to the supplement of paper PMC10849652:
# About 8,800 targets were measured; listed, in parts, are those with a hit and a random draw of the rest. About 0.5% of all pairs of compound and target were hits. Values without a mark were called inactive.
# How the values were obtained:
# Assay in all cases: log2 fold change, soluble protein after heating vs DMSO (PISA); higher = thermal stabilisation; K562 lysate, 10 uM; active = over 0.2 and 3.5 SD of the protein, either way, in both replicates (recomputed)
# nilotinib = compound: Cc1cn(-c2cc(NC(=O)c3ccc(C)c(Nc4nccc(-c5cccnc5)n4)c3)cc(C(F)(F)F)c2)cn1 [nilotinib]
# In short: (§1)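 Dounce homogenisation of K562 pellets in PBS pH 7.4 with 1 mM MgCl2 produced a crude extract, used at 1 mg/mL protein. Exposure to 10 μM compound lasted 30 min, and aliquots were then heated for 3 min across 48°C-58°C, pooled and brought to 0.5% NP-40 at 4°C. The supernatant after 21,000xg for 90 min was quantified by TMTpro 16plex LC-MS/MS with channel sums equalised. Duplicate values are given as log-two fold change in thermal stability relative to solvent controls.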
# [1] = compound: Cc1nc(Nc2n[nH]c3c2CN(C(=O)N[C@H](CN(C)C)c2ccccc2)C3(C)C)c2sccc2n1
# In short: as §1
# dasatinib = compound: Cc1nc(Nc2ncc(C(=O)Nc3c(C)cccc3Cl)s2)cc(N2CCN(CCO)CC2)n1 [dasatinib]
# In short: as §1
# [2] = compound: Cc1ncc(-c2ccnc(Nc3ccc(S(C)(=O)=O)cc3)n2)n1C(C)C
# In short: as §1
# [3] = compound: Cn1cc(-c2ccc3c(c2)CCN3C(=O)Cc2cccc(C(F)(F)F)c2)c2c(N)ncnc21
# In short: as §1
# quisinostat = compound: Cn1cc(CNCC2CCN(c3ncc(C(=O)NO)cn3)CC2)c2ccccc21 [quisinostat]
# In short: as §1
# tipifarnib = compound: Cn1cncc1[C@@](N)(c1ccc(Cl)cc1)c1ccc2c(c1)c(-c1cccc(Cl)c1)cc(=O)n2C [tipifarnib]
# In short: as §1
# [4] = compound: NC(=O)Nc1cc(-c2cccc(F)c2)sc1C(=O)N[C@H]1CCCNC1
# In short: as §1
# [5] = compound: NC(=O)c1cnc(N[C@@H]2CCCC[C@@H]2N)nc1Nc1cccc(-n2nccn2)c1
# In short: as §1
# [6] = compound: NC1(c2ccc(-c3nc4ccn5c(=O)[nH]nc5c4cc3-c3ccccc3)cc2)CCC1
# In short: as §1
# [7] = compound: NCC(=O)Nc1ccc(-n2nc(C(F)(F)F)cc2-c2ccc3c(ccc4ccccc43)c2)cc1
# In short: as §1
# vorinostat = compound: O=C(CCCCCCC(=O)Nc1ccccc1)NO [vorinostat]
# In short: as §1
# silmitasertib = compound: O=C(O)c1ccc2c(c1)nc(Nc1cccc(Cl)c1)c1ccncc12 [silmitasertib]
# In short: as §1
# [8] = compound: O=C1NC(=O)C(c2cnc3ccccn23)=C1c1cn2c3c(cc(F)cc13)CN(C(=O)N1CCCCC1)CC2
# In short: as §1
# entospletinib = compound: c1cn2cc(-c3ccc4cn[nH]c4c3)nc(Nc3ccc(N4CCOCC4)cc3)c2n1 [entospletinib]
# In short: as §1
# Sequence of UniProt P48059 (P48059 whole entry, looked up): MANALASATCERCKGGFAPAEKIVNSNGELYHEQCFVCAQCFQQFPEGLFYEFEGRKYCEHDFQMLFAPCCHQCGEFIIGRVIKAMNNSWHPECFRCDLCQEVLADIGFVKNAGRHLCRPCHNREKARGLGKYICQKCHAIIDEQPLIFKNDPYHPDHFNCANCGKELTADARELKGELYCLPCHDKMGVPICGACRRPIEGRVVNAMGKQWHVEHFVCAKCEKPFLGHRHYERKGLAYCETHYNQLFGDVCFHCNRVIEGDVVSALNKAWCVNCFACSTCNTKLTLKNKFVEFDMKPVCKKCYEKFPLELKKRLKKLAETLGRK
# Sequence of UniProt Q9P2J5 (Q9P2J5 whole entry, looked up): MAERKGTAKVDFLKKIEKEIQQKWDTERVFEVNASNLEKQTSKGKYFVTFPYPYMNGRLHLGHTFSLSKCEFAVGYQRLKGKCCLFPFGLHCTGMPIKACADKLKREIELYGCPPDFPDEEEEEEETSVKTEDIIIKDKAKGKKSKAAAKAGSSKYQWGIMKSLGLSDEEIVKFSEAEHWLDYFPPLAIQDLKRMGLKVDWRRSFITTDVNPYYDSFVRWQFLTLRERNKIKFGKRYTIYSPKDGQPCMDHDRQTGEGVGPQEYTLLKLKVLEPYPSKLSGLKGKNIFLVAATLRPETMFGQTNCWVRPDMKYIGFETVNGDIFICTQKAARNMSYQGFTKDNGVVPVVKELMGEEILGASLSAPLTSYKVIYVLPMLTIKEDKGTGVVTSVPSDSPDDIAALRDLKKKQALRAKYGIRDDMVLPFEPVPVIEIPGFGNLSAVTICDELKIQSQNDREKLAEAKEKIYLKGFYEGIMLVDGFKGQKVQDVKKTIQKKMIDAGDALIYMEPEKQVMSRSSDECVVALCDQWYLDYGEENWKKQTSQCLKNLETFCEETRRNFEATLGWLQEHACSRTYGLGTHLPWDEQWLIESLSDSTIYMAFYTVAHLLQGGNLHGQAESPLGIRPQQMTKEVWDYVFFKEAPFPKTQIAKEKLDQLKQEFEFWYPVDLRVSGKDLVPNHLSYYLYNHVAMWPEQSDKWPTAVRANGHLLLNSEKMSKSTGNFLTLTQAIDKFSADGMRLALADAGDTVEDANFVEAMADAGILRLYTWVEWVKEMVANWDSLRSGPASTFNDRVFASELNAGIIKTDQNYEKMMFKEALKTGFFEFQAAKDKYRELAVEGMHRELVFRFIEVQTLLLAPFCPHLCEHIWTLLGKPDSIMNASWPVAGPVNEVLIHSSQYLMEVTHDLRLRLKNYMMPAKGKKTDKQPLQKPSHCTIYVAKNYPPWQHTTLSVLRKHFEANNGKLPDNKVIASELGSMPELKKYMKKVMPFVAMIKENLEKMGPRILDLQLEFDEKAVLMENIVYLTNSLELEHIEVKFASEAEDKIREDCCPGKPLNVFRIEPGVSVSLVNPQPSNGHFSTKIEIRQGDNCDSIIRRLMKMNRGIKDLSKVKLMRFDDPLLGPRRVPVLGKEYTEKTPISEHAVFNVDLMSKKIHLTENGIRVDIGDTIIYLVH
# Sequence of UniProt P45984 (P45984 whole entry, looked up): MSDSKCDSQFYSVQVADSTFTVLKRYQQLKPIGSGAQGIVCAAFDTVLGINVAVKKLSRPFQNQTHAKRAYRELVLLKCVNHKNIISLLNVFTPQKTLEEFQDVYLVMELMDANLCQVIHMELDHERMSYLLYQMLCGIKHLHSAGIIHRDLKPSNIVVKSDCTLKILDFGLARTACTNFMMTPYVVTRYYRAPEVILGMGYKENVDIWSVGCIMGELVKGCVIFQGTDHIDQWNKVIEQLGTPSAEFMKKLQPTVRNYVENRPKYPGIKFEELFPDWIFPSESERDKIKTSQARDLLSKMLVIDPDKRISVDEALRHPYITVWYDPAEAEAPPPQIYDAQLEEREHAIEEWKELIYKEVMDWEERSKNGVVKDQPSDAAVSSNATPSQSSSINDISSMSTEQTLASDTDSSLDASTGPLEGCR
# Sequence of UniProt Q8WVR3 (Q8WVR3 whole entry, looked up): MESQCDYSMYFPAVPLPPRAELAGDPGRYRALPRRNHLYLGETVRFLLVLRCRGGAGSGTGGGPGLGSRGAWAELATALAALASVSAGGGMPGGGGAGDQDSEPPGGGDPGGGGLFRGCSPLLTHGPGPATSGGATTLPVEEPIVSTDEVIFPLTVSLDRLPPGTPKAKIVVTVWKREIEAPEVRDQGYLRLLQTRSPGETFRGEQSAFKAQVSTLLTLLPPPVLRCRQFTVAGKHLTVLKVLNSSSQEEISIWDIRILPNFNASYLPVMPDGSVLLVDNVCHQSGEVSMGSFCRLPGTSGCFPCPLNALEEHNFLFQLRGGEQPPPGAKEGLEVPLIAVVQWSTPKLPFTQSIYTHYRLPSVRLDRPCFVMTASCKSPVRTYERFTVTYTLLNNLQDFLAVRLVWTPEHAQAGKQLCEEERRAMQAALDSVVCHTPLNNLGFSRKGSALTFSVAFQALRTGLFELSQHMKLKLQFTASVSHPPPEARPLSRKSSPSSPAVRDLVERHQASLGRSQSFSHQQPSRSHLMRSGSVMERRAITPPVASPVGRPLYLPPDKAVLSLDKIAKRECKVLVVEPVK
# Sequence of UniProt O60337 (O60337 whole entry, looked up): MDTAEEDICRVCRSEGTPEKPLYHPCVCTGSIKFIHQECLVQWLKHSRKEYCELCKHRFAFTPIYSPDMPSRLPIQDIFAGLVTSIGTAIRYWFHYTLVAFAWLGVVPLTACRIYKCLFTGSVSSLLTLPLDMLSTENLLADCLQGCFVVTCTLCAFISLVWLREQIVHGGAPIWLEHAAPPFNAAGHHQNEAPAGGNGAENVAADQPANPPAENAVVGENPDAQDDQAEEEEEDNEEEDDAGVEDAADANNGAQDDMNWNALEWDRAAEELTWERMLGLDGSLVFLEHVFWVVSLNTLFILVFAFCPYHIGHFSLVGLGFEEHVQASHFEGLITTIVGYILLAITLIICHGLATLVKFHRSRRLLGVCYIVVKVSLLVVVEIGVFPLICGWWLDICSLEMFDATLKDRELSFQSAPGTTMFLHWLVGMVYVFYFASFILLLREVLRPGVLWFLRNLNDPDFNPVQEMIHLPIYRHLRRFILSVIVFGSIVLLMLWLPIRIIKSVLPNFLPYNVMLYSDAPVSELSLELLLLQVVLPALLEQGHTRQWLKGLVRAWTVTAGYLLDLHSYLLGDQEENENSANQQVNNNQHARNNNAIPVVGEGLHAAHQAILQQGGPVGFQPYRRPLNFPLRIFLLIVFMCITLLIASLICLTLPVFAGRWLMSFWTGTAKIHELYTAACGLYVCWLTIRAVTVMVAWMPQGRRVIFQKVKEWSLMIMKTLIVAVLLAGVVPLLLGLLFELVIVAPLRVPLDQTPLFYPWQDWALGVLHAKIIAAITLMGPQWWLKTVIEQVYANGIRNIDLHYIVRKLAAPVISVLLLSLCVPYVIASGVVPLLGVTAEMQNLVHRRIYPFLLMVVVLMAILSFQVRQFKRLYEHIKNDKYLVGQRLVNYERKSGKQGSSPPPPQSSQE
# Sequence of UniProt Q53G59 (Q53G59 whole entry, looked up): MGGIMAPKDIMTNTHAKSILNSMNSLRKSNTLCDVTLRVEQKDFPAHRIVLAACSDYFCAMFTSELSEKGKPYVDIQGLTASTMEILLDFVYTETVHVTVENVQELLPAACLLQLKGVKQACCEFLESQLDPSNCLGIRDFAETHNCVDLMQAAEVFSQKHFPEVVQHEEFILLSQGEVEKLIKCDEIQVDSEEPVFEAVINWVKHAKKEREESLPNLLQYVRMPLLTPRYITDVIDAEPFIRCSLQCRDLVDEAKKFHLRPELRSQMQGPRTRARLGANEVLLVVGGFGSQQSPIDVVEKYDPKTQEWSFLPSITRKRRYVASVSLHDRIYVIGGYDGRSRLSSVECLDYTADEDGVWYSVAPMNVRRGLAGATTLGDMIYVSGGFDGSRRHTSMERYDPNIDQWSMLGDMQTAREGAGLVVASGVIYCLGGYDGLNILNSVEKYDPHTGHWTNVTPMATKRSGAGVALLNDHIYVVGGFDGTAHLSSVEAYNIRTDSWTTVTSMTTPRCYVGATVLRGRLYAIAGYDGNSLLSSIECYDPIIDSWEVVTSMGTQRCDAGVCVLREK
# Sequence of UniProt Q9H9A6 (Q9H9A6 whole entry, looked up): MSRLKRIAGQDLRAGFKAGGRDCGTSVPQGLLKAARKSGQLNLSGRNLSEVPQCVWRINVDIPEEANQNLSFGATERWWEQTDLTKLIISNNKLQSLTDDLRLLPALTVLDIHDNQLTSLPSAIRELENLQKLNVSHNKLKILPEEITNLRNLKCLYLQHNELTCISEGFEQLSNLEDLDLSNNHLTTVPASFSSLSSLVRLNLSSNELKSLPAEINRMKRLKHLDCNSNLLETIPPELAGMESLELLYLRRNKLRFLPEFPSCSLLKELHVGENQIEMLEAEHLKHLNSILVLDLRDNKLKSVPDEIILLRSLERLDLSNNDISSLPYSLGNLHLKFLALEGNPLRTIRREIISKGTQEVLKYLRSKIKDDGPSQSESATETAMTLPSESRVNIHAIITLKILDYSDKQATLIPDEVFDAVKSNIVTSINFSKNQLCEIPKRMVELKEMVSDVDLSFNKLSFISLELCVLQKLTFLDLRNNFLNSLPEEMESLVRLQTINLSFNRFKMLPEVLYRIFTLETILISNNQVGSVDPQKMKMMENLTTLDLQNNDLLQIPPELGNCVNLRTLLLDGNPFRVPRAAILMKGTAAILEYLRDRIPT
# Sequence of UniProt Q9UBU8 (Q9UBU8 whole entry, looked up): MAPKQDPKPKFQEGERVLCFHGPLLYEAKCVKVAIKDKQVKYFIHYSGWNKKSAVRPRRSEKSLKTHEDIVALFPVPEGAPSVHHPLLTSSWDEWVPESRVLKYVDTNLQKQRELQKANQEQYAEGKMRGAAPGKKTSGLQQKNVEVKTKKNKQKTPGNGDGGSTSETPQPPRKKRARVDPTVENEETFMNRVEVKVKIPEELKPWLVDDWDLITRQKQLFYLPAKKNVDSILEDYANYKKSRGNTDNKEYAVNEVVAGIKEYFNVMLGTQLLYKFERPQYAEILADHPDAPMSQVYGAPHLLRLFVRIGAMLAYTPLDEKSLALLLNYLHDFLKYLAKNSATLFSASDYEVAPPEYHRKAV
Target,log2 fold change (nilotinib),log2 fold change [1],log2 fold change (dasatinib),log2 fold change [2],log2 fold change [3],log2 fold change (quisinostat),log2 fold change (tipifarnib),log2 fold change [4],log2 fold change [5],log2 fold change [6],log2 fold change [7],log2 fold change (vorinostat),log2 fold change (silmitasertib),log2 fold change [8],log2 fold change (entospletinib)
MPZL1 (UniProt O95297),-0.03,0.032,0.033,-0.014,0.018,0.071,0.035,-0.02,0.026,0.028,-0.059,0.022,-0.004,0.021,0.017
MAP11 (UniProt Q8WVR3),-0.088,0.002,0.002,0.021,-0.058,-0.026,-0.063,0.037,-0.014,-0.007,-0.017,-0.488 (active),-0.015,0.056,-0.131
KLHL12 isoform 2 (UniProt Q53G59),-0.037,-0.044,-0.056,0.064,-0.07,0.04,0.015,0.097,0.043,0.035,0.135,-0.108,0.024,0.003,–
LRRC40 (UniProt Q9H9A6),-0.008,-0.01,-0.012,-0.035,0.017,0.032,-0.032,0.004,0.004,0.029,-0.005,-0.315 (active),0.027,-0.043,0.02
MED10 (UniProt Q9BTT4),0.042,-0.012,0.031,-0.021,0.043,0.04,-0.066,-0.082,0.025,-0.045,-0.001,-0.04,-0.085,0.021,-0.349 (active)
MORF4L1 isoform 2 (UniProt Q9UBU8),0.037,0.069,-0.013,-0.009,0,0,-0.009,-0.007,-0.008,-0.018,0.013,0.058,-0.002,0.015,0.018
MAPK9 (UniProt P45984),-0.015,0.025,-0.005,0.174,0.118,0.004,-0.028,-0.005,0.009,0.012,-0.008,-0.129,0.037,-0.004,0
LIMS1 isoform 3 (UniProt P48059),0.076,0.035,0.017,0.104,0.018,0.255 (active),0.002,-0.065,-0.007,0.001,-0.022,0.049,0.013,0.054,-0.016
LARP4B (UniProt Q92615),-0.05,0.03,-0.053,-0.02,0.012,-0.026,0,0.026,-0.001,0.008,0.019,-0.306 (active),0.032,-0.028,-0.011
MAD2L1BP isoform 3 (UniProt Q15013),-0.028,0.108,0.016,-0.007,-0.026,-0.066,0.018,-0.019,0.048,-0.056,-0.026,-0.299 (active),-0.019,0.008,0
MCU (UniProt Q8NE86),-0.044,0.012,-0.065,0.072,0.006,-0.054,-0.096,0.011,0.025,-0.085,-0.037,0.04,0,-0.072,-0.016
MRPL35 (UniProt Q9NZE8),0.05,-0.027,0.062,0.049,-0.028,0.004,-0.037,-0.034,-0.007,0.056,-0.229,-0.159,0.04,0.013,–
LARS (UniProt Q9P2J5),0.012,0.003,-0.065,-0.012,0.038,-0.005,-0.006,0.034,0,-0.024,-0.021,-0.399 (active),0.052,-0.003,0.012
MIF (UniProt P14174),0.036,-0.042,0.001,-0.007,-0.009,0.058,0.061,0.035,0,0.033,0.048,-0.055,0.065,-0.009,0.064
MIF4GD isoform 3 (UniProt A9UHW6),-0.036,0.031,0.056,-0.015,0.039,-0.04,0.016,0.052,-0.032,-0.007,0.008,-0.232 (active),0.018,-0.012,-0.032
MARCHF6 (UniProt O60337),0.164,-0.024,-0.136,0.04,-0.169,-0.085,-0.179,-0.025,-0.023,-0.008,0,0.057,-0.037,-0.06,-0.028
MAP2K3 isoform 3 (UniProt P46734),-0.001,-0.004,-0.021,0.021,0.059,-0.055,-0.093,0.034,-0.03,0.131,-0.033,-0.577 (active),0.149,0.025,0.072
MAPK6 (UniProt Q16659),-0.065,0.085,0.032,0.05,0.039,-0.003,-0.081,0.055,0.017,-0.028,-0.04,-0.033,0.033,0.035,0.024
MIPEP (UniProt Q99797),0.002,0.024,0.005,-0.008,0.031,0.45 (active),0.033,-0.016,0.01,0.054,0.005,-0.043,0.007,-0.021,-0.028
